Experimental data from PubChem BioAssay (EPA / NIEHS).
Results filed as inconclusive are left out. The source holds several records for some structures; these can differ, active in one and inactive in another. The source made the active and inactive calls. How the source made its calls, unless noted: active means hit-call score of the fitted dose curve at least 0.9, where 1 is the maximum; inconclusive means response in the unintended direction; inactive means score below 0.9.

Legend:
[1] = Tanguay_ZF_120hpf_CIRC_legacy: (Legacy) Oregon State University Tanguay Lab 120 Hour Post-fertilization zebrafish Assay for Circulatory Malformation (AID 2283651)
Summary of the method: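 Tropical 5D wild-type embryos, dechorionated with pronase at 4 hpf, were placed singly in wells at 6 hpf and exposed statically at 28C to 120 hpf (0.64% DMSO final). Circulatory malformation was scored present/absent by brightfield microscopy.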

[2] = Tanguay_ZF_120hpf_SWIM_legacy: (Legacy) Oregon State University Tanguay Lab 120 Hour Post-fertilization zebrafish Assay for Swim Bladder Malformation (AID 2283654);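 further: swim bladder malformation in each larva scored yes or no under brightfield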
Summary of the method: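 Dechorionated Tropical 5D wild-type embryos, placed singly from 6 hpf, were statically exposed at 28C to 120 hpf with 0.64% DMSO final; swim bladder malformation was scored present/absent by brightfield microscopy, gain of signal relative to DMSO controls.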

[3] = Tanguay_ZF_120hpf_TRUN_legacy: (Legacy) Oregon State University Tanguay Lab 120 Hour Post-fertilization zebrafish Assay for Truncated Body (AID 2283655)
Summary of the method: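 Binary presence/absence of truncated body is recorded at 120 hpf by brightfield, with non-mortality endpoints skipped after death. Exposure is static from 6 hpf in sealed dark plates at 28C, using dechorionated wild-type zebrafish, 0.64% DMSO.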

[4] = read-out: ABC Transporter (ABCB1), ABCB1 (gene 5243); test: CLD_ABCB1_6hr: CellzDirect (CLD) Gene Expression Assay for ABC Transporter (ABCB1) at 6 hours (AID 2283659);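 further: hits raise ABCB1 transcript above the DMSO vehicle baseline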
Summary of the method: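 Primary human hepatocytes (two donor preparations) dosed daily for two days with chemicals at multiple concentrations, 0.2% DMSO vehicle; harvested 6 h post-dose. ABCB1 mRNA induction quantified by qNPA chemiluminescence; gain-of-signal fitted versus DMSO.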

[5] = read-out: xenobiotic metabolism (CYP1A1), CYP1A1 (gene 1543); test: CLD_CYP1A1_6hr: CellzDirect (CLD) Gene Expression Assay for xenobiotic metabolism (CYP1A1) at 6 hours (AID 2283661);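 on AC50: potency for transcript induction above DMSO vehicle baseline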
Summary of the method: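 Primary human hepatocytes from two donors, compound versus 0.2% DMSO vehicle. CYP1A1 mRNA measured 6 h after dosing by quantitative nuclease protection assay with chemiluminescent read-out; induction fitted relative to DMSO, cytotoxicity flagged by microscopy.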

[6] = Tanguay_ZF_120hpf_TR_legacy: (Legacy) Oregon State University Tanguay Lab 120 Hour Post-fertilization zebrafish Assay for Touch Response (AID 2283667)
Summary of the method: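 Tropical 5D wild-type zebrafish embryos were exposed statically in sealed, foil-covered plates at 28C until 120 hpf, with 0.64% (vol/vol) final DMSO. Touch response was scored as present or absent; embryos that died were not scored.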

[7] = read-out: sulfotransferase (SULT2A), SULT2A1 (gene 6822); test: CLD_SULT2A_6hr: CellzDirect (CLD) Gene Expression Assay for sulfotransferase (SULT2A) at 6 hours (AID 2283669);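 further: hits raise transcript level above the DMSO vehicle baseline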
Summary of the method: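 Primary human hepatocytes from two donor preparations were dosed daily with chemicals or 0.2% DMSO and harvested at 6 h. Transcript induction read by qNPA chemiluminescence, fitted for gain of signal relative to DMSO; morphology-based cytotoxicity annotated.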

[8] = read-out: glucuronosyltransferase (UGT1A1), UGT1A1 (gene 54658); test: CLD_UGT1A1_6hr: CellzDirect (CLD) Gene Expression Assay for glucuronosyltransferase (UGT1A1) at 6 hours (AID 2283672)
Summary of the method: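 Primary human hepatocytes from two donor preparations, dosed with fresh solutions in 0.2% DMSO, harvested at 6 h. UGT1A1 mRNA measured by qNPA chemiluminescence; induction fitted upward versus DMSO.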

[9] = read-out: kallikrein-3 (KLK3), KLK3 (gene 354); test: LTEA_HepaRG_KLK3: Life Technologies and Expression Analysis (LTEA) Assay for kallikrein-3 (KLK3) using HepaRG (AID 2283652; active means hit-call score of the fitted dose curve at least 0.9, where 1 is the maximum; inactive means score below 0.9); settings: mRNA level, 48 h; actives raise or lower the signal
Summary of the method: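 Differentiated human HepaRG cells in serum-free induction medium exposed 48 h in duplicate, eight-point half-log series from 100 uM in 0.5% DMSO. KLK3 mRNA by qRT-PCR, normalised to ACTB, GAPDH, POLR2A; bidirectional fit versus DMSO.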

[10] = read-out: solute carrier (SLC22A6), SLC22A6 (gene 9356); test: LTEA_HepaRG_SLC22A6: Life Technologies and Expression Analysis (LTEA) Assay for solute carrier (SLC22A6) using HepaRG (AID 2283653; active means hit-call score of the fitted dose curve at least 0.9, where 1 is the maximum; inactive means score below 0.9); settings: mRNA level, 48 h; actives raise or lower the signal
Summary of the method: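 SLC22A6 transcript was measured by TaqMan qRT-PCR, normalized to three housekeeping genes, after 48 h duplicate exposure of HepaRG cells (100 uM top, half-log steps, 0.5% DMSO); bidirectional fit against vehicle.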

[11] = read-out: solute carrier (SLC10A1), SLC10A1 (gene 6554); test: LTEA_HepaRG_SLC10A1: Life Technologies and Expression Analysis (LTEA) Assay for solute carrier (SLC10A1) using HepaRG (AID 2283657; active means hit-call score of the fitted dose curve at least 0.9, where 1 is the maximum; inactive means score below 0.9); settings: mRNA level, 48 h; actives raise or lower the signal
Summary of the method: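 Differentiated HepaRG cells were plated 48 h, then exposed in serum-free induction medium for 48 h to 8 concentrations (top 100 uM, half-log steps, 0.5% DMSO). SLC10A1 mRNA was quantified by qRT-PCR normalized to ACTB, GAPDH, POLR2A; bidirectional fit versus DMSO.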

[12] = read-out: matrix metalloproteinase-1 (MMP1), MMP1 (gene 4312); test: LTEA_HepaRG_MMP1: Life Technologies and Expression Analysis (LTEA) Assay for matrix metalloproteinase-1 (MMP1) using HepaRG (AID 2283658; active means hit-call score of the fitted dose curve at least 0.9, where 1 is the maximum; inactive means score below 0.9); settings: mRNA level, 48 h; actives raise or lower the signal
Summary of the method: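 qRT-PCR (TaqMan, Fluidigm arrays) of MMP1 transcript, normalized against three housekeeping genes and fitted in both directions relative to 0.5% DMSO vehicle. Human HepaRG cultures received duplicate 48 h exposures across 8 points, highest 100 uM with half-log steps.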

[13] = system: Thyroperoxidase (TPO), gene 54314; test: CCTE_Simmons_AUR_rTPO: CCTE's Amplex UltraRed Assay for Thyroperoxidase (TPO) Inhibition, Simmons Lab (AID 2283662);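 further: potency for loss of signal meaning inhibition of peroxidase activity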
Summary of the method: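 Cell-free peroxidase activity assay using rat thyroid gland microsomes with excess H2O2 (300 uM) and 25 uM Amplex UltraRed. Compounds tested from 5 nM to 87.5 uM; fluorescence measured after 30 min at 37C, analysed relative to DMSO baseline.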

[14] = read-out: xenobiotic metabolism (CYP1A2), CYP1A2 (gene 1544); test: CLD_CYP1A2_6hr: CellzDirect (CLD) Gene Expression Assay for xenobiotic metabolism (CYP1A2) at 6 hours (AID 2283663);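 on AC50: potency is for induction meaning a rise in mRNA above DMSO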
Summary of the method: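 Primary human hepatocytes from two donor preparations, dosed daily with multiple concentrations in 0.2% DMSO and harvested at 6 h. CYP1A2 mRNA induction measured by chemiluminescent qNPA, gain of signal fitted against DMSO; cytotoxicity flagged morphologically.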

[15] = CCTE_Simmons_CellTiterGLO_HEK293T: Viability Assessment in CCTE's Assays for Thyroperoxidase (TPO) Inhibition, Simmons Lab (AID 2283665);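 on AC50: cells exposed to compound for 24 h before readout; actives reduce ATP signal below DMSO vehicle meaning cytotoxicity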
Summary of the method: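 HEK293T cells in DMEM with 1% FBS were dosed with 8 concentrations (5 nM–87.5 uM final, 0.5% DMSO) for 24 hr at 37C; ATP content was read by CellTiter-Glo luminescence, loss-of-signal versus DMSO, three biological replicates.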

[16] = read-out: Cytochrome P450 (CYP24A1_1), CYP24A1 (gene 1591); test: LTEA_HepaRG_CYP24A1_1: Life Technologies and Expression Analysis (LTEA) Assay for Cytochrome P450 (CYP24A1_1) using HepaRG (AID 2283671; active means hit-call score of the fitted dose curve at least 0.9, where 1 is the maximum; inactive means score below 0.9); settings: mRNA level, 48 h; actives raise or lower the signal
Summary of the method: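 HepaRG, 48 h exposure, 8-pt half-log series from 100 uM in 0.5% DMSO, duplicates. Readout: TaqMan qRT-PCR of CYP24A1 mRNA, housekeeping-normalized (ACTB/GAPDH/POLR2A). Bidirectional curve fit vs DMSO baseline.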

[17] = read-out: ABC Transporter (ABCB11), ABCB11 (gene 8647); test: CLD_ABCB11_6hr: CellzDirect (CLD) Gene Expression Assay for ABC Transporter (ABCB11) at 6 hours (AID 2283675);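 further: hits raise ABCB11 mRNA level so AC50 marks induction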
Summary of the method: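 Human primary hepatocytes (two donor preparations) given fresh chemical daily at multiple concentrations, vehicle 0.2% DMSO. ABCB11 mRNA induction measured 6 h after dosing by qNPA chemiluminescence versus DMSO; cytotoxicity annotated from morphology.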

[18] = read-out: organic anion transporter (SLCO1B1), SLCO1B1 (gene 10599); test: CLD_SLCO1B1_6hr: CellzDirect (CLD) Gene Expression Assay for organic anion transporter (SLCO1B1) at 6 hours (AID 2283668);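 further: active means mRNA induction above DMSO baseline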
Summary of the method: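 Primary human hepatocytes dosed daily with test chemicals (multiple concentrations) in 0.2% DMSO vehicle; harvested at 6 h. SLCO1B1 mRNA quantified by qNPA chemiluminescence, fitted as gain-of-signal versus DMSO; cytotoxicity from phase-contrast morphology flagged alongside.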

[19] = read-out: ABC Transporter (ABCB11), ABCB11 (gene 8647); test: CLD_ABCB11_24hr: CellzDirect (CLD) Gene Expression Assay for ABC Transporter (ABCB11) at 24 hours (AID 2283674; active means hit-call score of the fitted dose curve at least 0.9, where 1 is the maximum; inactive means score below 0.9)
Summary of the method: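 Primary human hepatocytes were dosed daily for two days, with 0.2% DMSO vehicle. ABCB11 mRNA induction was measured at 24 hours by quantitative nuclease protection assay with chemiluminescence. Gain of signal was fitted relative to DMSO.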

[20] = Tanguay_ZF_120hpf_NC_legacy: (Legacy) Oregon State University Tanguay Lab 120 Hour Post-fertilization zebrafish Assay for Notochord and Tail Malformation (AID 2283656)
Summary of the method: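 Dechorionated 5D zebrafish, 1/well from 6 hpf; static exposure to 120 hpf, 28C, sealed, dark; final DMSO 0.64% v/v. NC scored binary (present/absent); dead embryos not scored. Fit vs DMSO baseline, gain direction.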

Measured: AC50

CC(C)(C)[C@@H](O)[C@@H](Cc1ccc(Cl)cc1)n1cncn1
inactive: [1] | [2] | [3] | [4] | [6] | [7] | [8]
active: [5] 1.9 µM

CCOC(=O)c1ccc(O)cc1
inactive: [1] | [2] | [3] | [6]

CCCCOCCOCCOCc1cc2c(cc1CCC)OCO2
active: [3] 48 µM | [11] 67.7 µM | [5] 4.17 µM | [13] 34.2 µM | [14] 5.75 µM
not listed: [4] | [17] | [18] | [19] | [20]
inactive: all other assays above

CCCCCOC(=O)COc1cc(N2C(=O)C3=C(CCCC3)C2=O)c(F)cc1Cl
inactive: [1] | [2] | [3] | [4] | [6] | [7] | [8] | [17]
active: [5] 20 µM

CN(C)C(=O)Nc1ccc(Cl)c(Cl)c1
active: [11] 52.8 µM | [5] 3.97 µM | [13] 36.6 µM
not listed: [3] | [9] | [14] | [15] | [18] | [19] | [20]
inactive: all other assays above

CCOC(=O)C(C)Oc1ccc(Oc2nc3ccc(Cl)cc3o2)cc1 (stereo not given)
active: [13] 43.6 µM
not listed: [9] | [10] | [11] | [12] | [14] | [16] | [19] | [20]
inactive: all other assays above

CCCCC(CC)COC(=O)c1ccccc1C(=O)O (stereo not given)
inactive: [1] | [2] | [3] | [4] | [18] | [7] | [8] | [17]
active: [5] 0.0637 µM

CSC(=O)c1cccc2nnsc12
inactive: [1] | [2] | [3] | [4] | [15] | [6] | [7] | [8] | [17]
active: [5] 20 µM | [13] 0.303 µM

CCN(CC)C(=O)c1cccc(C)c1
inactive: [1] | [2] | [3] | [4] | [5] | [14] | [6] | [18] | [7] | [8]

CCN(Cc1c(F)cccc1Cl)c1c([N+](=O)[O-])cc(C(F)(F)F)cc1[N+](=O)[O-]
inactive: [1] | [2] | [3] | [6] | [7] | [8] | [17]
active: [5] 1.9 µM

Oc1ccc(C(c2ccc(O)cc2)C(Cl)(Cl)Cl)cc1
inactive: [4] | [7] | [8] | [19] | [17]
active: [1] 202 µM | [2] 202 µM | [3] 69.5 µM | [5] 0.0522 µM | [13] 4.87 µM | [15] 28.8 µM

S=C(S)NCCNC(=S)S.[Mn+2].[S-]C([S-])=NCCN=C([S-])[S-].[Zn+2]
active: [11] 1.74 µM | [5] 1.45 µM
not listed: [9] | [12] | [13] | [14] | [19]
inactive: all other assays above
